We go through 40 compounds from PubChem BioAssay (NCI).

The panel holds about 83,000 compounds, 20% with a hit somewhere; the sample as a whole holds those more often.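 For each line, cells grew in 96-well plates with the test compound present at a single concentration for 48 hours.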 A number with no mark means an inactive call. The source made the active and inactive calls.

The test has as its system MDA-MB-435 melanoma. The test is described as follows: NCI-60 one-dose screen, 48 h (100 = growth as untreated, 0 = no growth, -100 = all killed). The following applies: 10 µM unless noted. The protocol: Growth inhibition of the MDA-MB-435 human Melanoma tumor cell line is measured as a screen for anti-cancer activity. Cells are grown in 96 well plates and exposed to the test compound for 48 hours. Compounds are tested at a single concentration, which is 10^-5 M for most compounds. The reported endpoint is percent growth (GI% or GIPRCNT), where numbers from 0 - 100% represent growth inhibition, and numbers from -100% - 0 represent cell death. For example, a value of 40 represents 60% growth inhibition. A value of 0 means no net growth occurred over the course of the experiment. A value of -40 indicates 40% of cells at the beginning of the experiment died by the end of the experiment. A value of -100 means all cells are dead at the end of the experiment.
NCI-60 Human Tumor Cell Lines Screen was performed using the standard one-dose NCI protocol, which is described in more detail at https://dtp.cancer.gov/discovery_development/nci-60/default.htm.
Compounds with GIPRCNT values below 10 were considered active. Activity score was based on GIPRCNT using the following formula: […]
Score is 0 for GIPRCNT values of 100 or above, 50 for GIPRCNT values of 0, and 100 for GIPRCNT values of -100.
For `CCOC(=O)c1c(-c2ccc(Cl)cc2)c(C#N)c(=O)n(-c2ccccc2CC)c1N`, the growth is 106%. Next, `N[C@@H](CCCCNCC(=O)O)C(=O)O`: 102%; `Cc1cc(C)c(-c2c(C)cc(C)cc2CBr)c(CBr)c1`: 77%; `C[C@]12CC[C@@H]3c4cc(OC(F)F)c(O)cc4CC[C@H]3[C@@H]1CC[C@@H]2OS(N)(=O)=O`: 0.824% (active). Next, `O=C1OC(c2nc3ccccc3s2)=C/C1=C\c1ccc(O)cc1`: 102%; `CSc1n(Cc2ccc3ccccc3c2)c(C)c[n+]1Cc1ccc2ccccc2c1`: -66.2% (active); `c1csc(-c2c3ccc(=[N+]4CCCCC4)cc-3oc3cc(N4CCCCC4)ccc23)c1`: -46.5% (active). In the case of `COCCN(C(=O)c1ccc(F)cc1F)c1c(N)n(Cc2ccccc2)c(=O)[nH]c1=O`, the growth was 105%. For `CCN1C(=O)N(CC)C2Nn3c(s/c(=C\c4cccc([N+](=O)[O-])c4)c3=O)=NC21` (stereo not given), the growth was -36.8% (active). Regarding `COc1cccc(-c2nn(-c3ccccc3)cc2-c2ccnc(NCCCNC(=O)Nc3ccc(Cl)c(Cl)c3)c2)c1`, the growth is -36.3% (active).

Turning to `NC(=S)N/N=C/Cc1ccccc1`, the growth was 124%. For the compound `Cc1ccc(C(=O)C2=C(O)C(=O)N(Cc3cccnc3)C2c2ccccc2F)o1` (stereo not given), the growth was 102%.

As for `CCOC(CN=Cc1cc(C)c2[nH]c3ccccc3c2c1C)OCC`, the growth is 97.8%. On to `Cc1cc(/C=C\c2ccc3ccccc3[n+]2C)c(O)c2ncccc12`, for which the growth was 6.21% (active). Under `COc1cccc(-c2nn(-c3ccccc3)cc2-c2ccnc(NCCNC(=O)Nc3cccc(C(F)(F)F)c3)c2)c1` stands 29.1%; under `CC(=O)c1ccc(NCC(=O)Nc2ccccn2)cc1`, 104%. For the compound `O=C(Nc1ccccc1-c1nc2ccccc2c(=O)[nH]1)c1cc2ccccc2[nH]1`, the growth was 106%. With `Cn1c2c(c3ccc(Cl)c(Cl)c31)C(C#N)C1(CCNCC1)NC2=O` (stereo not given), the growth was 5.97% (active).

Take `O=C(c1ccccc1)N1N=C(c2ccccc2)CC1c1nnc2n(Cc3ccccc3)c(=O)c3c4c(sc3n12)CCCC4` (stereo not given): the growth is 97.9%.

For `COC(=O)[C@]12CC[C@@H](C)[C@H](C)[C@@H]1C1=CC[C@@H]3[C@@]4(C)C(C=O)=C[C@@](C)(COS(C)(=O)=O)C4[C@H](O)C[C@@]3(C)[C@]1(C)CC2` (stereo not given in full), the growth was -21.5% (active). Next, `COc1ccc(C(=O)COc2ccc(/C=C3\Oc4ccccc4C3=O)cc2)cc1`: 59.7%; `C[n+]1cc2c3c(ccc2c2ccc4cc5c(cc4c21)OCO5)OCO3`: -85.8% (active); `C=C1C(=O)O[C@H]2[C@H]1CC/C(COC(=O)C(=O)c1c[nH]c3ccc(OC)cc13)=C\CC[C@@]1(C)O[C@@H]21`: -85.3% (active). Next, `NC1=NCc2nc3ccccc3c(=O)n2C1`: 100%. As to `c1ccc2c(c1)nc(CN1CCOCC1)n1cc(N3CCCC3)nc21`, the growth was 106%. Next, `O=c1[nH]nc(-c2ccccc2)c2c(-c3ccccc3)onc12`: 16.7%; `COc1ccc(NC(=O)CSc2nc(C)c(C(C)=O)n2-c2ccc([N+](=O)[O-])cc2)cc1`: 93.2%. Under `NNC(=O)c1nc(N)n(-c2ccc(S(N)(=O)=O)cc2)n1` stands 97.8%. Under `COc1cccc(-c2nn(-c3ccccc3)cc2-c2ccnc(NCCCNC(=O)c3cccc(C(F)(F)F)c3)c2)c1` stands 24.6%; under `O=C1CCC2=C3C4CCCCC4C(=O)C4CCCC(OC2C1)C34` (stereo not given), -68% (active). As for `O=C(Nc1cccc2c(O)c(N=Nc3ccc(S(=O)(=O)Nc4nccs4)cc3)cc(N=Nc3ccc(S(=O)(=O)Nc4nccs4)cc3)c12)C(Cl)Cl`, the growth is 106%. Under `O=C(Nc1cccc(Oc2nnc(Cl)c3ccccc23)c1)Nc1ccc(Cl)c(C(F)(F)F)c1` stands -78.4% (active). As to `O=C(c1ccccc1)c1c(/C=C/c2ccc(Cl)cc2)nc2ccccc2c1/C=C/c1cccs1`, the growth was 99.1%. Under `Nc1cc2c3c(cccc3c1)C(=O)N(CCN1CCCC1)C2=O` stands 48.7%; under `Cc1ccc(C(=O)CSc2nc(-c3ccc(Br)cc3)c(C#N)c(=O)[nH]2)cc1`, 93.2%. With `C=CCn1c(C)nc2cc(Nc3nc(N4CCCC4)nc4ccccc34)ccc21`, the growth is 92.4%.

For the compound `N=C1C(c2nc(-c3ccc(Br)cc3)cs2)=C(O)CN1CC1CCCO1` (stereo not given), the growth was 88.8%. Under `COc1ccc(-c2[nH]c(=S)n(C(CC3(C)NCC(=O)N3n3c(-c4ccccc4)cc(C)nc3=S)c3ccc(OC)cc3)c(=O)c2Br)cc1` (stereo not given) stands 57.4%; under `Cc1ccc(S(=O)(=O)N/N=C\c2cc(Cl)ccc2O)cc1`, 82%; under `CCN(CC)CCn1nc2c3c(cccc3c1=O)-c1ccccc1-2`, 39.7%.
